This excerpt belongs to a sample that is enriched for hits.
TTR transcr act = activators of transthyretin transcription | AID 1117267 | hit rate 1.3% among 92,000 | SH-SY5Y TTR promoter Gaussia luciferase, luminescence; 100% = recombinant luciferase protein wells | activation, % at 16.7 µM;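 active means activation above the mean of all tested compounds plus 3 SD, cut at about 9.5% in these data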;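 further: cells exposed to compounds for one day before reading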
TTR inh HuH7 = decreases TTR transcription in HuH7 cells in activator counter-screen; shares compounds with TTR transcr act; HuH7 TTR promoter-Gaussia luciferase reporter, luminescence; inhibition, % at 16.7 µM; hit rate 4% among 1,100; AID 1117279;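 active means average inhibition above the solvent-only control wells' mean plus 3 SD, cut at about 15% in these data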;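 further: inhibitors lower well luminescence so higher value means more inhibition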
TTR up confirm = human TTR transcription activation, confirmation; 1,100 tested, under 10 active; SHSY5Y TTR promoter Gaussia luciferase, luminescence; 100% = purified Lucia enzyme wells, no cells; AID 1117280; activation, % at 16.7 µM; shares compounds with TTR transcr act;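 active means mean activation above a set limit taken from the earlier primary screen, cut at about 11% in these data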
Hits are given with their value; . = inactive.

SMILES	TTR transcr act	others
CCCn1c(SCC(=O)Nc2ccccc2OC)nnc1-c1ccco1	.
Cc1cc(C)n(-c2nc3ccccc3c(=O)n2OCCOc2ccccc2)n1	32	TTR inh HuH7=.;TTR up confirm=.
C[C@@H]1[C@@H](O)C[C@@]2(C[C@H](O)c3cc(Cl)ccc3O2)O[C@H]1c1ccccc1Cl	.
CC(=C/c1ccc(C(C)C)cc1)/C=N/NC(=O)c1ccncc1	10	TTR inh HuH7=.;TTR up confirm=.
CCOc1ccccc1N1CCN(C(=S)NCc2ccc(Cl)cc2)CC1	.
Fc1ccc(CNCc2ccco2)cc1	.
COc1ccc(C(=O)NCCc2nnc3ccc(SCC(=O)NCCc4ccc(OC)c(OC)c4)nn23)cc1	.
O=C(c1[nH]c(C(F)(F)F)nc1-c1ccccc1)N1CCc2c([nH]c3ccccc23)C1	.
CC1CC1C(=O)OCC(=O)Nc1ccc(N=Nc2ccccc2)cc1 (stereo not given)	.
COc1cccc(OCc2cc(C(=O)N(C)C3CCCCC3)no2)c1	.
C[C@H]1CN([C@@H](C)CO)C(=O)CCCn2cc(nn2)CO[C@@H]1CN(C)C(=O)Nc1ccc(N2CCN(C)CC2)cc1	.
CCOc1ccc(C(=O)NC2CCN(C(=O)NCc3ccccc3)CC2)cc1	.
O=C(Nc1ncccc1Cl)c1cccc(F)c1	12	TTR inh HuH7=.;TTR up confirm=.
COc1ccc(CNC2CCC23CCCCC3)cc1OC (stereo not given)	.
O=c1cc(N2CCN(c3cccc(C(F)(F)F)c3)CC2)[nH]c(=O)n1-c1ccccc1	.
CN(C)C=Nc1nonc1-c1ncn[nH]1	.
CCOc1ccc(-n2c(=O)cc(N3CCN(c4ccc(F)cc4)CC3)[nH]c2=O)cc1	.
Cc1sc2ncnc(NCC(c3ccco3)N(C)C)c2c1C (stereo not given)	.
O=C(c1ccccc1)c1ccc(OCCn2cnc3ccccc3c2=O)cc1	.
COC(=O)[C@]12C[C@H](CC(=O)NCc3ccc(C)o3)C(=O)N(Cc3cccc4ccccc34)C1=C[C@H](COCc1ccccc1)O[C@@H]2C	.
N#CC(=C(O)COC(=O)CCC1CCCCC1)c1nc2ccccc2[nH]1	.
C[C@H]1[C@@H](NCc2cccs2)CC[C@@]23CCCN2C(=O)CCC[C@@H]13	.
CO[C@H]1CN(C)C(=O)c2ccc(NC(=O)NC(C)C)cc2OC[C@H](C)NC[C@H]1C	.
Cc1ccc(Cl)c(NC(=O)CSc2cccc[n+]2[O-])c1Cl	14	TTR inh HuH7=.;TTR up confirm=.
CCC(CO)Oc1cc(NCc2ccncc2)c2ncn(C(C)C)c2c1 (stereo not given)	.
SMILES	TTR transcr act	others
CCNC(=O)CN(c1ccc(Oc2ccccc2)cc1)S(=O)(=O)c1ccccc1	.
CCOc1ccc(S(=O)(=O)N2CCCC(C(=O)Nc3cc(C)cc(C)c3)C2)cc1 (stereo not given)	.
CC(C)=CCN1CCN(Cc2ccc3nsnc3c2)CC1CCO (stereo not given)	.
COc1cccc(OCCn2cccc2/C=C2/C(=N)N3OC(C)=CC3=NC2=O)c1	.
Clc1ccc(C2Nc3cccc4cccc(c34)N2)cc1Cl	9.8	TTR inh HuH7=.;TTR up confirm=.
C[C@H]1[C@@H](N(C)C)CC[C@@]23CCCN2C(=O)CCC[C@@H]13	.
O=C1CN(c2ccc(Cl)cc2)C2(CCCCC2)S1	.
COc1ccc(C2OCCNC3C2C(=O)N(Cc2ccc(OC)cc2OC)C3Cc2ccccc2)cc1 (stereo not given)	.
COc1ccc(C(=O)NC2CCCc3c2cnn3-c2cc(F)cc(F)c2)c(OC)c1OC (stereo not given)	13	TTR inh HuH7=29;TTR up confirm=.
COC(=O)c1cc(C#N)c(=O)[nH]c1C	.
Cc1ccc(S(=O)(=O)N2C[C@H]3C(=O)C[C@@H](c4ccccc4)N(S(=O)(=O)c4ccccc4[N+](=O)[O-])[C@H]3C[C@H]2c2ccccc2)cc1	.
O=C(NC1CCCN(Cc2ccccc2F)C1)C1CCC1 (stereo not given)	.
CC1(C(=O)NS(=O)(=O)c2cccs2)CCN1C(=O)c1ccco1 (stereo not given)	.
Cc1cc(C)nc(SCCC(=O)Nc2cccc3ccccc23)n1	13	TTR inh HuH7=.;TTR up confirm=.
Cc1ccccc1CSc1nnc(-c2cnccn2)n1C	.
Nc1nnnn1/N=C/c1cc(Br)ccc1O	12	TTR inh HuH7=.;TTR up confirm=.
COc1ccc(S(=O)(=O)N2CCCOC2CNC(=O)C(=O)NCc2ccccn2)cc1 (stereo not given)	24	TTR inh HuH7=.;TTR up confirm=.
COC(=O)Cn1c2ccccc2c(=O)n1C(C)C	.
O=C(CN1C(=O)C2CC=CCC2C1=O)N1CCN(c2ccc([N+](=O)[O-])cc2)CC1 (stereo not given)	.
Cc1cccc(N2CCN(S(=O)(=O)c3ccc4c(c3)CCN4C(=O)CCC(=O)O)CC2)c1C	.
CC(/C=N/NC(=O)Cn1nccc1C)=C\c1ccc(C(C)C)cc1	.
O=C1OCc2ccc(NC(=O)c3c(F)cccc3Cl)cc21	.
CCOC(=O)CCCNC(=O)OC1CC2CC1[C@H]1CCCCN1[C@H]2Cc1ccccc1 (stereo not given in full)	.
C/C(=N\NC(=O)c1cccs1)c1cccnc1	9.9	TTR inh HuH7=.;TTR up confirm=.
COc1cccc(OC)c1C(=O)OCC(=O)Nc1cccnc1Cl	.
SMILES	TTR transcr act	others
CCC(CO)Oc1cc(NCc2ccc(F)cc2)c2ncn(C(C)C)c2c1 (stereo not given)	.
CCOC(=O)[C@@]12CCC3=C1N(CCC3)C(=O)[C@H](CC(=O)NCc1cccc3ccccc13)C2	.
Cc1cc(C(=O)N2CCOCC2)n(-c2ccccc2)n1	.
[N-]=[N+]=N[C@@H](CCN1CC[C@H](O)CCC1=O)c1ccccc1	.
CC(C)(C)S(=O)(=O)N1C[C@@H]2C(=C(CCO)C[C@@H]3C(=O)N(c4ccccc4)C(=O)[C@@H]32)[C@H]1CCO	.
C=CC1CN2CCC1CC2C(O)c1ccnc2ccc(OC)cc12 (stereo not given)	13	TTR inh HuH7=.;TTR up confirm=.
O=C(Cc1ccccc1)NN1C(=O)C2C3C=CC(C4CC34)C2C1=O (stereo not given)	10.5	TTR inh HuH7=.;TTR up confirm=.
O=C(Nc1ccc(F)cc1)Nc1nc2ncccn2c1-c1ccc(F)cc1	.
CCN(CC)S(=O)(=O)c1ccc(N2CCOCC2)c(NC(=O)c2ccc(=O)[nH]c2)c1	.
O=C(CCCc1ccccc1)NC1CCSC1=O (stereo not given)	.
O=C(CNC(=S)N(Cc1ccccc1)Cc1cccnc1)NC1CC1	.
Cc1ccc(NS(=O)(=O)c2cccc(C(=O)O)c2)cc1S(=O)(=O)N1CCCCC1	.
O=C(C1CC12CCCC2)N1CCC(CO)(Cc2ccccc2Cl)CC1 (stereo not given)	13	TTR inh HuH7=.;TTR up confirm=.
Cc1ccnc(N(C(=O)Nc2ccccc2)C2=NCC(C)(C)S2)c1	.
CCOC(=O)[C@]12CCCC=C1N(Cc1ccc(OC)cc1)C(=O)[C@@H]2CC(=O)NCCCN1CCCC1=O	.
CCN(CC)C(=O)C1=C(C)N(Cc2ccc(C(C)(C)C)cc2)C(=O)C(CC(=O)NCCCCc2ccccc2)C1 (stereo not given)	.
CCOC(=O)c1sc(N(Cc2ccccc2)C(=O)COC(=O)c2ccccc2O)nc1C	13.0	TTR inh HuH7=.;TTR up confirm=.
COC(=O)[C@]12C[C@H](CC(=O)NCc3ccc(OC)c(OC)c3)C(=O)N(CCc3ccc(OC)c(OC)c3)C1=C[C@H](COCc1ccccc1)O[C@@H]2C	.
CCCc1nc2c(s1)CCc1onc(-c3ccc(OC)cc3)c1-2	.
Cc1cc(C)cc(NC(=S)N2CCN(c3ccc(F)cc3)CC2)c1	.
Cc1ccc(CNc2ncnc3[nH]ncc23)cc1	.
C[C@@H]1CCC(=O)N(CC[C@H](N=[N+]=[N-])c2ccccc2)CC1	10.0	TTR inh HuH7=.;TTR up confirm=.
COC(=O)[C@]12C[C@H](CC(=O)N3CCN(C(=O)C4CC4)CC3)C(=O)N(CCc3ccc(OC)c(OC)c3)C1=C[C@H](C(C)C)O[C@@H]2C1CC1	.
CCc1nc2ccc(C(=O)NCCCn3ccnc3)cn2c1N(C)CCC(C)C	.
COc1ccc(NC(=O)CCCNS(=O)(=O)c2ccc3[nH]c(=O)oc3c2)cc1OC	.
CC(C)CN(C(=O)CSc1nnnn1C)C1CCS(=O)(=O)C1 (stereo not given)	.

Assay outcomes from PubChem.
